High-throughput results deposited in PubChem BioAssay by Broad Institute.
In the library only some 6.8% were active in any assay of this set; here they are far more common.
Pf Dd2 growth = P. falciparum Dd2 growth inhibition; SYBR Green, 72 h; active compounds read low; activity change, % at 10 µM; 2.3% of 94,000 active; in the data active = activity change below about -80%; inconclusive = no clear call, values can overlap the other calls
T cruzi growth-1 = blocks T. cruzi growth in NIH3T3 culture; AID 624255; 5.9% of 77,000 active; T. cruzi beta-gal in NIH3T3, GalScreen luminescence, 90 h; inhibition, % at 8.34 µM;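 active = mean inhibition above about 93%, with at least 55% of replicates each passing it, limit read from the data, passing the limit was not always enough; inconclusive = only one of those two conditions holds; inactive = neither condition holds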
C diff growth = C. difficile growth inhibition | growth activity, negative = inhibition, % at 16 µg/mL (by protocol) | Clostridium difficile clinical isolate growth, OD600, 24 h; active compounds read low | 0.25% of 86,000 active;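 active = mean growth activity at or below -80% and every replicate also at or below -80%; inconclusive = mean at or below -80% but some replicate above -80%; inactive = mean growth activity above -80%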;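 also: 0% = DMSO wells and -100% = levofloxacin 16 µg/mL wells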
T cruzi growth-2 = inhibitors of T. cruzi proliferation; shares compounds with T cruzi growth-1; inhibition, % at 8.35 µM; T. cruzi beta-gal in NIH3T3, GalScreen luminescence, 90 h; 72% of 5,600 active; AID 651739;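 active = mean replicate inhibition above about 95% and at least 55% of replicates individually reaching it, limit read from the data; inconclusive = only one of the two criteria is met; inactive = neither criterion is met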
T cruzi growth-3 = inhibitors of T. cruzi proliferation. shares compounds with T cruzi growth-1. T. cruzi beta-gal in NIH3T3, GalScreen luminescence, 90 h. inhibition, % at 2.09 µM. 21% of 5,600 active. AID 651740;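 active = mean inhibition above about 95%, with at least 55% of replicates also reaching it, limit read from the data; inconclusive = meets just one of the two conditions; inactive = meets neither condition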;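 also: plate controls were neutral control median for no effect and positive control median for full effect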
3T3 cytotox = kills mouse NIH/3T3 fibroblasts; cytotoxicity (signal decrease), % at 8.35 µM; shares compounds with T cruzi growth-1; 14% of 5,600 active; NIH/3T3 viability, CellTiter-Glo ATP luminescence, 90 h;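 active = mean signal decrease across replicates above about 35% based on untreated-well scatter, with enough replicates individually passing, limit read from the data; inconclusive = no rule stated though some were filed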;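 also: 0% = median of neutral control wells and 100% = median of positive control wells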
3T3 cytotox 2 = cytotoxicity in mouse NIH/3T3 fibroblasts; 56% of 5,600 active; shares compounds with T cruzi growth-1; inhibition, % at 24.9 µM; NIH/3T3 viability, CellTiter-Glo ATP luminescence, 90 h; AID 651744;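 active = mean loss of cell viability signal at or above a set limit, and enough replicates individually reaching it; inconclusive = meets only the mean limit or only the replicate share; inactive = meets neither condition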;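 also: 0% = median of neutral control wells and 100% = median of positive control wells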
* hit, by the source's call; ? = inconclusive; / = no result given; ! = not active in a repeat.

SMILES	Pf Dd2 growth	T cruzi growth-1	C diff growth	T cruzi growth-2	T cruzi growth-3	3T3 cytotox	3T3 cytotox 2
CC(C)CC#Cc1ccc([C@@H]2[C@H]3CN(S(=O)(=O)c4cccc(F)c4)CC(=O)N3[C@H]2CO)cc1	-73	/	13	/	/	/	/
C[C@@H](O)C#Cc1ccc([C@H]2[C@@H](CO)N3CCCCN(S(=O)(=O)Cc4ccccc4)C[C@@H]23)cc1	-61	58	3	/	/	/	/
C[C@H]1CN([C@@H](C)CO)C(=O)Cc2cc(NC(=O)C3CC3)ccc2O[C@H]1CN(C)CC1CCCCC1	20	-3	-1	/	/	/	/
COc1ccccc1CNC(=O)C[C@H]1C[C@@H]2c3cc(NS(C)(=O)=O)ccc3O[C@@H]2[C@@H](CO)O1	2	31	0	/	/	/	/
CCCNC(=O)N1CC2(CN(Cc3cccc(OC)c3)C2)c2c([nH]c3cc(OC)ccc23)[C@H]1CO	-39	/	-4	/	/	/	/
C[C@H](CO)N1C[C@H](C)[C@@H](CN(C)Cc2ccc(C(=O)Nc3ccccc3N)cc2)Oc2ccc(NC(=O)C3CC3)cc2CC1=O	-47	5	-3	/	/	/	/
COc1ccc(NC(=O)Nc2ccc3c(c2)C(=O)N([C@@H](C)CO)C[C@@H](C)[C@@H](CN(C)C(=O)Nc2ccc(OC)cc2)OCCCC[C@H](C)O3)cc1	-39	31	/	/	/	/	/
CC(C)C#Cc1ccc2c(c1)O[C@@H](CN(C)C(=O)c1ccncc1)[C@@H](C)CN([C@H](C)CO)S2(=O)=O	-11	107*	1	102*	?	27	42*
O=C(N[C@H]1CC[C@H](CC(=O)N2CCN(c3ccccc3)CC2)O[C@@H]1CO)c1ccncc1	14	-19	-3	/	/	/	/
CC(C)NC(=O)Nc1ccc2c(c1)C(=O)N([C@H](C)CO)C[C@H](C)[C@@H](CN(C)C(=O)NC1CCCCC1)OCCCC[C@@H](C)O2	-3	15	8	/	/	/	/
OC[C@H]1CC[C@@H]2O[C@H](CCc3ccc(-c4ccc(F)cc4)cc3)[C@@H](n3cc(C4CC4)nn3)C[C@@H]2O1	-47	/	4	/	/	/	/
C[C@@H]1CN([C@@H](C)CO)C(=O)c2cccc(NC(=O)c3ccc(-c4nccs4)cc3)c2O[C@H]1CN(C)CC1CCCCC1	-70	99*	9	117*	74	7	15
CO[C@H]1CN(C)C(=O)c2ccc(NC(=O)Nc3c(C)noc3C)cc2OC[C@@H](C)N(CC2CC2)C[C@H]1C	3	41	/	/	/	/	/
C[C@@H]1CCCCO[C@@H](CN(C)CC2CCCCC2)[C@@H](C)CN([C@@H](C)CO)C(=O)c2cc(NS(C)(=O)=O)ccc2O1	-20	104*	6	59	-3	0	-19
C[C@H](CO)N1C[C@H](C)[C@@H](CN(C)S(=O)(=O)c2ccccc2F)Oc2cc(C#Cc3ccccc3)ccc2S1(=O)=O	-74	123*	3	107*	116*	3	?
C/C=C/c1ccc([C@H]2[C@H](CO)N3CCCCN(S(=O)(=O)c4ccc(F)cc4)C[C@@H]23)cc1	1	111*	38	108*	57	22	102*
C[C@H]1CN([C@@H](C)CO)C(=O)c2cc(C#Cc3ccccc3)cnc2O[C@H]1CN(C)S(=O)(=O)c1ccccc1F	-59	85	2	/	/	/	/
CO[C@H]1CN(C)C(=O)c2ccc(NC(=O)c3ccccc3F)cc2OC[C@H](C)N(C(=O)c2ccccc2F)C[C@@H]1C	-14	-53	/	/	/	/	/
C[C@H]1CCCCO[C@@H](CN(C)Cc2ccccc2)[C@@H](C)CN([C@@H](C)CO)C(=O)c2cc(NC(=O)Nc3cccc4ccccc34)ccc2O1	-25	109*	3	?	100*	15	38*
O=C(C[C@H]1CC[C@H]2[C@@H](COC[C@H](O)CN2Cc2cc(F)ccc2F)O1)N[C@@H]1CCN(Cc2ccccc2)C1	-60	96*	16	80	58	1	?
O=C(c1ccc(F)cc1)N1CCCCN2[C@H](CO)[C@@H](c3ccc(-c4ccc(F)cc4)cc3)[C@@H]2C1	1	100*	42	99*	103*	18	104*
CCCNC(=O)N(C)C[C@@H]1Oc2cc(-c3ccncc3)ccc2S(=O)(=O)N([C@@H](C)CO)C[C@H]1C	38	111*	-4	97*	85	2	10
